# Values without a mark were called inactive. Calls of active or inactive are those of the source.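 How the source made its calls, unless noted: active means viability at or below 10% of carrier control in both of two separate runs; inconclusive means viability at or below 10% in only one of the two runs; inactive means the rest.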
# Target: Receptor tyrosine-protein kinase erbB-2 (Homo sapiens) (UniProt P04626)
# Assay: Her2 expression decrease, cell viability multiplex – SKBR3 breast tumor cells, AlphaScreen, ATP viability, primary screen (AID 461;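 active means Her2 level under about 52% in both replicate screens, with viability over 70% of control, limit read from the data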;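 further: lower value means less Her2 protein in the cells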)
# Details: 18-24 h, at 10 µM, stronger effect = lower value
# Sequence of Receptor tyrosine-protein kinase erbB-2 (Homo sapiens) (P04626 whole entry, looked up): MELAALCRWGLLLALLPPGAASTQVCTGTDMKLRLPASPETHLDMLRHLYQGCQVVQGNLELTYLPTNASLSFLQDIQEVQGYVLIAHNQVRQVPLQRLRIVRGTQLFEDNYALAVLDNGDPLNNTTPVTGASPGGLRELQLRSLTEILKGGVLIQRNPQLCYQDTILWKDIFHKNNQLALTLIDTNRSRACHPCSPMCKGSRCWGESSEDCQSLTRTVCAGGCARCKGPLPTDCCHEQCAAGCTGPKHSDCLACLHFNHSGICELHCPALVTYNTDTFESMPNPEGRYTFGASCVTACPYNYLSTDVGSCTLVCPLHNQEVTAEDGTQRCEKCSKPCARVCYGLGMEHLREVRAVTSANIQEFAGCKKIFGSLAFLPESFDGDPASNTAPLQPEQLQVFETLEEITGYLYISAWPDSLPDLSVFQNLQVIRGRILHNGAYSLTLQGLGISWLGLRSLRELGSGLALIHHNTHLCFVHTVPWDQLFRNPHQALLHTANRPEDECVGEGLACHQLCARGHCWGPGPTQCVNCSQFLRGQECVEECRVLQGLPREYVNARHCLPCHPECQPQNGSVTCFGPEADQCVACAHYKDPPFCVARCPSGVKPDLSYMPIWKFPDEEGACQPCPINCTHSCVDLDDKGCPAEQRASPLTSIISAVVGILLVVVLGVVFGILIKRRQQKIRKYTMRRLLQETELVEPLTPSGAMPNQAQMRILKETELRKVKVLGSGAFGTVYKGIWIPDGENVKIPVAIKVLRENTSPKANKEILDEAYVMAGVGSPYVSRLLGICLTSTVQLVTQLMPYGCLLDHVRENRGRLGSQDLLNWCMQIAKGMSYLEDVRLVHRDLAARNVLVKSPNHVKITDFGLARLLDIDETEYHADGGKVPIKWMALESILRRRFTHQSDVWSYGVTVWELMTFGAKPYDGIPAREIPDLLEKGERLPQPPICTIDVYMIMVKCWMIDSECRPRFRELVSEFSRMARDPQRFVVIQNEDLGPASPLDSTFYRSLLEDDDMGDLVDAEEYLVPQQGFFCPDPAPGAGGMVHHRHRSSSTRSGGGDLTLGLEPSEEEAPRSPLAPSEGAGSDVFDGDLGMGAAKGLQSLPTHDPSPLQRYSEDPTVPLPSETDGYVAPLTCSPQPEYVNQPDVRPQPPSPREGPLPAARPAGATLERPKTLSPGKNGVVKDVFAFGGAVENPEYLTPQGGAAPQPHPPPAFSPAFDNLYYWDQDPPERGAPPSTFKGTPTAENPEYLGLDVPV
row,SMILES,Her2 level
1,COCCNC(=O)c1cc(-c2cccs2)on1,77.5%
2,CC(C)c1nnc(NC(=O)C2CCCCC2)s1,97%
3,Cc1nc2ccc(S(=O)(=O)NC(C(=O)Nc3nccs3)C(C)C)cc2s1 (stereo not given),93%
4,O=C(Cn1c(=O)[nH]c2ccsc2c1=O)NC1CCCCCC1,97%
5,CCCCN(C)Cc1c(O)ccc2c(-c3ccccc3)cc(=O)oc12,102%
6,O=C(CN1CCN(Cc2ccccc2F)C1=O)NCc1cccnc1,94.5%
7,O=c1c2ccccc2nc2n1CCN2,95.5%
8,O=C(CSc1nnc(Cn2c(=O)sc3ccccc32)n1-c1ccccc1)Nc1nccs1,106%
9,Cc1ccc(-n2nc(C)c3cc(C(=O)O)sc32)cc1,95.5%
10,CCOC(=O)c1oc2c(CN3CCN(C)CC3)c(O)ccc2c(=O)c1-c1ccccc1OC,110%
11,CCCCn1c(NCc2ccccc2O)nc2ccccc21,124%
12,Cc1cc2ncc(-c3ccc(Cl)cc3)c(N)n2n1,114%
13,CC1(C(=O)NC2CCCCC2)CCC(=O)N1Cc1cccs1 (stereo not given),114%
14,CCc1cc(=O)n2[nH]c(C)c(-c3ccccc3OC)c2n1,106%
15,Cc1nnc(SCCn2c(N3CCC(Cc4ccccc4)CC3)nc3c2c(=O)[nH]c(=O)n3C)s1,93.5%
16,O=C(C1CCCN(S(=O)(=O)c2cccnc2)C1)N1CCn2c1nc1ccccc12 (stereo not given),103%
17,CCOC(=O)c1ccc(NC(=O)Cn2cc3c(n2)CCC(C)C3)cc1 (stereo not given),92%
18,Cc1cc(C)cc(N(CC(=O)Nc2cccc(C)n2)S(=O)(=O)c2c(C)noc2C)c1,97%
19,COc1ccc(-c2nnc(SCC(=O)N3CCOCC3)o2)cc1OC,96%
20,Cc1c(C(=O)OCc2ccccc2)[nH]c2c1C(=O)CC(c1ccco1)C2 (stereo not given),40.5% (active)

row,SMILES,Her2 level
1,CCCn1cc(SCC(N)=O)c2ccccc21,102%
2,CC1CCCCN1CCNC(=O)C1CCN(S(=O)(=O)c2cccc3cccnc23)CC1 (stereo not given),96.5%
3,Cc1onc(-c2ccccc2Cl)c1C(=O)N1CCc2ccccc21,78.5%
4,O=C(c1ccc(CNc2c(N3CCCC3)c(=O)c2=O)cc1)N1CCc2ccccc2C1,100%
5,Cc1cccc(-n2ncc3c(NCc4cccnc4)ncnc32)c1,93%
6,COc1cccc2cc(C(=O)OC3CCN(C)CC3)c(=O)oc12,103%
7,CCOc1ccccc1NC(=O)CC1Nc2cc(C)c(C)cc2NC1=O (stereo not given),82%
8,COC(=O)C(C)Sc1nnc2n(-c3cccc(C)c3)c(=O)c3c4c(sc3n12)CCCC4 (stereo not given),112%
9,Cc1c(NC(=O)C2CCCCN2S(=O)(=O)c2ccc(Cl)cc2)c(=O)n(-c2ccccc2)n1C (stereo not given),120%
10,CCC(=O)c1cc(F)c(N2CCN(C(=O)c3ccco3)CC2)cc1C,90.5%
11,Cc1cccc(C2CC(c3ccccc3)Nc3nc(N)nn32)c1 (stereo not given),94.5%
12,Cc1ccc(C)c(NC(=O)CSc2nnc(-c3ccccc3)o2)c1,104%
13,CCCCN(CC)CCNC(=O)c1cc2c(C)nc3ccccc3c2o1,95.5%
14,O=C(Nc1ccccc1)C1=C(O)CC(c2ccoc2)CC1=Nc1ccccc1 (stereo not given),91%
15,COc1ccc(OCc2nc(C#N)c(N3CCN(c4ccc(OC)cc4)CC3)o2)cc1,115%
16,CCOc1cccc(OCCCCn2ccnc2)c1,75.5%
17,COc1ccc(OC)c(C2CC(=O)NC(SC)=C2C#N)c1 (stereo not given),94%
18,Cc1cc(NC(=O)c2cccc(S(=O)(=O)N3CC(c4ccccc4)CC3=O)c2)no1 (stereo not given),97.5%
19,O=C(Cn1nc(Cc2ccncc2)c2ccccc2c1=O)N1CCN(C(=O)c2ccco2)CC1,110%
20,COC(=O)c1sc(NC(=O)COc2ccccc2OC)nc1C,90%

# System: not listed separately
# Assay: reduced viability of SK-BR-3 breast cancer cells – cell-based, 24 h, human, pilot screen (AID 572);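 further: compound exposure lasted between 18 and 24 h rather than exactly 24 h; 100% = carrier-treated control wells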
# Details: SK-BR-3 viability, CellTiter-Glo luminescence, at 10 µM, stronger effect = lower value
row,SMILES,viability
1,COCCNC(=O)c1cc(-c2cccs2)on1,97%
2,CC(C)c1nnc(NC(=O)C2CCCCC2)s1,98.5%
3,Cc1nc2ccc(S(=O)(=O)NC(C(=O)Nc3nccs3)C(C)C)cc2s1 (stereo not given),87%
4,O=C(Cn1c(=O)[nH]c2ccsc2c1=O)NC1CCCCCC1,110%
5,CCCCN(C)Cc1c(O)ccc2c(-c3ccccc3)cc(=O)oc12,89%
6,O=C(CN1CCN(Cc2ccccc2F)C1=O)NCc1cccnc1,94.5%
7,O=c1c2ccccc2nc2n1CCN2,84%
8,O=C(CSc1nnc(Cn2c(=O)sc3ccccc32)n1-c1ccccc1)Nc1nccs1,97%
9,Cc1ccc(-n2nc(C)c3cc(C(=O)O)sc32)cc1,97%
10,CCOC(=O)c1oc2c(CN3CCN(C)CC3)c(O)ccc2c(=O)c1-c1ccccc1OC,94%
11,CCCCn1c(NCc2ccccc2O)nc2ccccc21,98%
12,Cc1cc2ncc(-c3ccc(Cl)cc3)c(N)n2n1,83%
13,CC1(C(=O)NC2CCCCC2)CCC(=O)N1Cc1cccs1 (stereo not given),83%
14,CCc1cc(=O)n2[nH]c(C)c(-c3ccccc3OC)c2n1,80.5%
15,Cc1nnc(SCCn2c(N3CCC(Cc4ccccc4)CC3)nc3c2c(=O)[nH]c(=O)n3C)s1,82.5%
16,O=C(C1CCCN(S(=O)(=O)c2cccnc2)C1)N1CCn2c1nc1ccccc12 (stereo not given),90.5%
17,CCOC(=O)c1ccc(NC(=O)Cn2cc3c(n2)CCC(C)C3)cc1 (stereo not given),91.5%
18,Cc1cc(C)cc(N(CC(=O)Nc2cccc(C)n2)S(=O)(=O)c2c(C)noc2C)c1,88.5%
19,COc1ccc(-c2nnc(SCC(=O)N3CCOCC3)o2)cc1OC,91%
20,Cc1c(C(=O)OCc2ccccc2)[nH]c2c1C(=O)CC(c1ccco1)C2 (stereo not given),86.5%

row,SMILES,viability
1,CCCn1cc(SCC(N)=O)c2ccccc21,86.5%
2,CC1CCCCN1CCNC(=O)C1CCN(S(=O)(=O)c2cccc3cccnc23)CC1 (stereo not given),97%
3,Cc1onc(-c2ccccc2Cl)c1C(=O)N1CCc2ccccc21,87.5%
4,O=C(c1ccc(CNc2c(N3CCCC3)c(=O)c2=O)cc1)N1CCc2ccccc2C1,90.5%
5,Cc1cccc(-n2ncc3c(NCc4cccnc4)ncnc32)c1,95.5%
6,COc1cccc2cc(C(=O)OC3CCN(C)CC3)c(=O)oc12,96%
7,CCOc1ccccc1NC(=O)CC1Nc2cc(C)c(C)cc2NC1=O (stereo not given),80.5%
8,COC(=O)C(C)Sc1nnc2n(-c3cccc(C)c3)c(=O)c3c4c(sc3n12)CCCC4 (stereo not given),87.5%
9,Cc1c(NC(=O)C2CCCCN2S(=O)(=O)c2ccc(Cl)cc2)c(=O)n(-c2ccccc2)n1C (stereo not given),112%
10,CCC(=O)c1cc(F)c(N2CCN(C(=O)c3ccco3)CC2)cc1C,82%
11,Cc1cccc(C2CC(c3ccccc3)Nc3nc(N)nn32)c1 (stereo not given),92%
12,Cc1ccc(C)c(NC(=O)CSc2nnc(-c3ccccc3)o2)c1,89.5%
13,CCCCN(CC)CCNC(=O)c1cc2c(C)nc3ccccc3c2o1,91%
14,O=C(Nc1ccccc1)C1=C(O)CC(c2ccoc2)CC1=Nc1ccccc1 (stereo not given),93%
15,COc1ccc(OCc2nc(C#N)c(N3CCN(c4ccc(OC)cc4)CC3)o2)cc1,94%
16,CCOc1cccc(OCCCCn2ccnc2)c1,87%
17,COc1ccc(OC)c(C2CC(=O)NC(SC)=C2C#N)c1 (stereo not given),102%
18,Cc1cc(NC(=O)c2cccc(S(=O)(=O)N3CC(c4ccccc4)CC3=O)c2)no1 (stereo not given),92%
19,O=C(Cn1nc(Cc2ccncc2)c2ccccc2c1=O)N1CCN(C(=O)c2ccco2)CC1,98.5%
20,COC(=O)c1sc(NC(=O)COc2ccccc2OC)nc1C,99.5%

# Source: PubChem BioAssay
